Test [1] has as its target Lysosomal acid glucosylceramidase (Homo sapiens) (UniProt P04062). Briefly: Glucocerebrosidase-p2 (AID 348; in the data active means potency below about 10 µM; further: potency means the concentration at half of the fitted maximal effect). The settings on record: purified GBA, blue fluorogenic substrate, 40 min. The essentials: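 Compounds titrated from 0.6 nM upwards against 0.2 nM enzyme in pH 5.9 citric acid/KH2PO4, taurocholate, tween-20; blue fluorogenic substrate 80 uM, 40 min room temperature, stopped and read Ex 365/Em 440 for AC50.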

A short description of test [2]: AP1 Signaling Pathway (AID 357; active means well fitted curve in either direction with a large enough effect, not every such curve was filed as active;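 further: ME-180 reporter cells stimulated with EGF at its EC50 level; on the % scale 0 is the no-effect control and ±100 the full control effect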). The note with it: ME-180 AP-1-bla reporter, EGF-induced, beta-lactamase ratio, 5 h; at 7.69 µM (top of the series) unless noted. The essentials:
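Cells are seeded overnight, exposed to compound titrations and an EC50 level of EGF for 5 hours at 37 °C, then loaded with CCF4 dye for 2.5 hours. Beta-lactamase activity under the AP-1 element is read as a blue/green ratio.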

Test [3] addresses Cytochrome P450 1A2 (Homo sapiens) (UniProt P05177). Briefly: p450-cyp1a2 (AID 410; calls by dose curve; further: potency means the concentration at half of the fitted maximal effect). The settings on record: recombinant CYP1A2, luciferin-ME demethylation, luminescence; series mostly up to 57 µM. The method in brief:
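20nM CYP1A2 with 100uM Luciferin-ME (at Km) in 100mM KPO4; compound preincubated 10 min, NADPH regeneration added, 60 min at room temperature. Luciferin quantified by luminescence after detection reagent; normalized to 57 uM furafylline.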

A short description of test [4]: NFAT Signaling Pathway (AID 444; active means well fitted curve in either direction with a large enough effect, not every such curve was filed as active;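 further: carbachol stimulus at about its EC50 of 1 µM final; on the % scale 0 is the no-effect control and ±100 the full control effect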). The note with it: Jurkat NFAT-bla M1, carbachol, beta-lactamase ratio, 5 h; at 7.69 µM (top of the series) unless noted. The method in brief:
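Jurkat cells carrying an NFAT-driven β-lactamase reporter and co-transfected muscarinic M1 receptor were treated with compound plus carbachol (1 uM final, an EC50 level) for 5 h at 37 °C. CCF4 loading followed for 1 h at RT; 460/530 nm ratio gave %activity.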

The nature of test [5]: Stat Signaling Pathway (AID 446; active means well fitted curve in either direction with a large enough effect, not every such curve was filed as active;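 further: ME-180 cervical cancer cells given 40 pM IL-6 alongside compound; SIE-controlled beta-lactamase reporter measured as 460/530 nm FRET emission ratio; on the % scale 0 is the no-effect control and ±100 the full control effect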). The settings on record: ME-180 SIE beta-lactamase reporter, IL-6 stimulated, 5 h; at 7.69 µM (top of the series) unless noted. The essentials: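 Reporter line: ME-180 cervical carcinoma, SIE-beta-lactamase. Treatment: compound with 40 pM IL-6, 5 hrs, 37 C, in low-serum OPTI-MEM with 10 mM HEPES pH 7.3. Detection: 460/530 nm fluorescence.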

Test [6] concerns the target Glucocorticoid receptor (Homo sapiens) (UniProt P04150). Briefly: GR-GFP Redistribution (AID 450;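 active means compounds whose dose series gives a full or clear partial fitted curve of increased nuclear translocation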; further: potency means the concentration at half of the fitted maximal effect). The settings on record: U2OS GR-GFP nuclear translocation, laser cytometry, 2 h.
Test [7] has the same target. Description: GR-EFC Redistribution (AID 451; calls by dose curve; further: potency means the concentration at half of the fitted maximal effect). The settings on record: CHO-K1 GR-EFC translocation, beta-gal luminescence, 2 h. The essentials:
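CHO-K1 cells stably expressing nuclear-localized β-gal enzyme acceptor and GR fused C-terminally to the enzyme donor fragment; ligand-driven nuclear translocation restores β-gal by complementation. Compounds titrated up to 46 uM final, 2 h at 37 °C; luminescence read.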

For test [8], the target named is Mitogen-activated protein kinase 10 (Mus musculus) (UniProt Q61831). Description: JNK3 AlphaScreen Assay (AID 530; active means well fitted curve in either direction with a large enough effect, not every such curve was filed as active;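 further: kinase came from lysate of stimulated human HepG2 cells; signal reports phosphorylation of biotinylated GST-cJun 1-79 at Ser73 with 10 µM ATP; on the % scale 0 is the no-effect control and ±100 the full control effect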). The settings on record: JNK3 lysate, c-Jun phosphorylation; series mostly up to 57.1 µM. The method in brief:
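Inhibitors reduce antibody binding to phosphorylated biotin-cJun, lowering AlphaScreen luminescence. Lysates from HepG2 cells pre-activated by IL-1beta plus TNF-alpha supplied JNK3; compounds were titrated.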

In test [9] the target is 3',5'-cyclic-AMP phosphodiesterase 4B (Homo sapiens) (UniProt Q07343). Description: qHTS Assay for Inhibitors of PDE-IV (AID 607; active means well fitted activation curve with a large enough effect in the main read-out, with a control signal flat, not every such curve was filed as active; further: % of control where 0% means no effect). The note with it: HEK293 ACTOne CNG channel cells, membrane potential fluorescence; series mostly up to 22.9 µM. The method in brief: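 Cell-based read-out of cAMP via a modified cyclic nucleotide-gated channel and membrane potential dye (535/590 nm) in HEK293 cells expressing PDE4 endogenously. Compounds tested up to 22.9 uM final; 100 uM RO 20-1724 reference.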

Test [10] concerns the target Cytochrome P450 3A4 (Homo sapiens) (UniProt P08684). Description: qHTS Assay for Inhibitors and Substrates of Cytochrome P450 3A4 (AID 884). Further: potency means the concentration at half of the fitted maximal effect; nearly all actives have a fitted effect of over 50% in size. The settings on record: recombinant CYP3A4, Luciferin-PPXE luminescence; series mostly up to 57.1 µM. The essentials:
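20 nM human CYP3A4 with 25 uM Luciferin-PPXE (at KM) in 200 mM KPO4, preincubated 10 min with compound; NADPH regeneration started a 60 min RT reaction. Luciferin detected by luminescence, normalized to 57 uM ketoconazole as full inhibition.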
A general note: qHTS replaces the single test concentration by a dilution series.

Test [11] shares this target. Description: qHTS Assay for Activators of Cytochrome P450 3A4 (AID 885). Further: nearly all actives have a fitted effect of over 65% in size. The note with it: recombinant CYP3A4, Luciferin-PPXE luminescence, 60 min; series mostly up to 57.1 µM. The essentials: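 Signal was normalized against complete inhibition by 57 uM ketoconazole. The reaction used 20nM CYP3A4 with 25uM Luciferin-PPXE, 10-min compound preincubation and a 60-min NADPH-supported step at RT.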

The target of test [12] is Cytochrome P450 2C19 (Homo sapiens) (UniProt P33261). Briefly: qHTS Assay for Inhibitors and Substrates of Cytochrome P450 2C19 (AID 899). Further: potency means the concentration at half of the fitted maximal effect; nearly all actives have a fitted effect of over 60% in size. The settings on record: recombinant CYP2C19, luciferin-H EGE luminescence; series mostly up to 57.1 µM. The essentials: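 NADPH-dependent conversion of Luciferin-H EGE (10uM, at KM) by 5nM enzyme in 50mM KPO4, 60 min at 37C following 10 min compound preincubation. Stopped with luciferin detection buffer; luminescence read after 20 min.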

Test [13] addresses Dual specificity protein kinase CLK4 (Homo sapiens) (UniProt Q9HAZ1). Description: qHTS Assay for Inhibitors of CDC-like Kinase 4 (Kinase-Glo Assay) (AID 1770). Further: on the % scale 0 is the no-effect control and ±100 the full control effect; nearly all actives have a fitted effect of over 65% in size. The settings on record: recombinant Clk4, Kinase-Glo ATP depletion luminescence; series mostly up to 66.7 µM. The method in brief: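 Clk4 25 nM, RS peptide 100 uM, ATP 1 uM, pH 7.5 Tris, 10 mM MgCl2, 2.5 mM DTT; 4.5 h RT; ATP depletion read by Kinase-Glo luminescence.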

For test [14] the target is unchanged. Description: qHTS Assay for Inhibitors of CDC-like Kinase 4 (ADP-Glo Assay) (AID 1771). Further: on the % scale 0 is the no-effect control and ±100 the full control effect; nearly all actives have a fitted effect of over 70% in size. The note with it: recombinant CLK4, ADP-Glo luminescence; series mostly up to 80 µM. The method in brief: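 25 nM Clk4 with 100 uM RS repeat peptide and 1 uM ATP (final) in buffer with 2 mM MgCl2, 0.5 mM EGTA, 2.5 mM DTT, 0.01% Triton X-100; 1 h at room temperature; ADP-Glo luminescence for ADP formed.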

For test [15] the target is unchanged. Description: qHTS Assay for Inhibitors of CDC-like Kinase 4 (ADP-FP Assay) (AID 1795). Further: on the % scale 0 is the no-effect control and ±100 the full control effect; nearly all actives have a fitted effect of over 60% in size. The settings on record: Transcreener ADP fluorescence polarization; series mostly up to 50 µM. The method in brief:
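Kinase activity was followed as ADP output, converted from fluorescence polarization with a calibration curve. Reactions ran one hour at low ATP (1 uM) with RS peptide substrate.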

Test [16] concerns the target Ubiquitin carboxyl-terminal hydrolase 1 (Homo sapiens) (UniProt O94782). Briefly: Inhibitors of USP1/UAF1: Pilot qHTS (AID 504865).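 Further: rhodamine fluorescence freed from ubiquitin-rhodamine substrate followed over time; top concentration of the series differs between compounds; on the % scale 0 is the no-effect control and ±100 the full control effect; nearly all actives have a fitted effect of over 35% in size.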 The settings on record: purified USP1/UAF1, Ub-rhodamine cleavage fluorescence; series mostly up to 54.9 µM. The essentials: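 Enzyme-free wells gave the negative control, while test wells held 1nM USP1/UAF1 preincubated with compound for 15 min at room temperature. Ub-Rho at 150nM final started the reaction, and fluorescence at 480/540 nm was recorded kinetically.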

Test [17] in a line: Primary qHTS for small molecule stabilizers of the endoplasmic reticulum resident proteome: Secreted ER Calcium Modulated Protein (SERCaMP) assay (AID 1508630). Further: on the % scale 0 is the no-effect control and ±100 the full control effect. The note with it: SH-SY5Y GLuc-SERCaMP (Gaussia luciferase released on ER calcium loss) secretion, thapsigargin, luminescence; series mostly up to 38.4 µM. The essentials:
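GLuc-SERCaMP-expressing SH-SY5Y cells, pretreated 16 h with compound, are challenged with thapsigargin to empty ER calcium stores; after 4 h, coelenterazine is added directly to the medium and luminescence is imaged.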

A number with no mark means an inactive call. Records with an inconclusive call do not appear. The source made the active and inactive calls. Unless noted, the call rests on the fitted dose curve; in most records, active means well fitted curve in the direction sought with a large enough effect; inconclusive means small, poorly fitted or top-dose-only effect, or another doubt; inactive means no such curve, though single readings can be large; an effect the other way counts as inactive or inconclusive.

Here are results for 6 compounds from PubChem BioAssay (NCATS).

Sequence of Dual specificity protein kinase CLK4 (Homo sapiens) (Q9HAZ1 whole entry, looked up): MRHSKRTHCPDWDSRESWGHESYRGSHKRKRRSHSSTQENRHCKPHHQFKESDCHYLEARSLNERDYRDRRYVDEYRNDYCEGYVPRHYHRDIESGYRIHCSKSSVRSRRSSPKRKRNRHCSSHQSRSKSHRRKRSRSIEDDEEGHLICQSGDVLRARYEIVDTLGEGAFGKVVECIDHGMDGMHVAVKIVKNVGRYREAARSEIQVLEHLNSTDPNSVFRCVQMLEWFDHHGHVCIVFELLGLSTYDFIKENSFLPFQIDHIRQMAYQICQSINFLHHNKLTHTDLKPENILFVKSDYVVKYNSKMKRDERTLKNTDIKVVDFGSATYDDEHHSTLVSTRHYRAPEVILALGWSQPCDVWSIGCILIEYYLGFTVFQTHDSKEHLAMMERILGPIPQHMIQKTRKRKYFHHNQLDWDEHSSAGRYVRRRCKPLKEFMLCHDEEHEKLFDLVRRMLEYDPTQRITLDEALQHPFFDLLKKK
Sequence of Ubiquitin carboxyl-terminal hydrolase 1 (Homo sapiens) (O94782 whole entry, looked up): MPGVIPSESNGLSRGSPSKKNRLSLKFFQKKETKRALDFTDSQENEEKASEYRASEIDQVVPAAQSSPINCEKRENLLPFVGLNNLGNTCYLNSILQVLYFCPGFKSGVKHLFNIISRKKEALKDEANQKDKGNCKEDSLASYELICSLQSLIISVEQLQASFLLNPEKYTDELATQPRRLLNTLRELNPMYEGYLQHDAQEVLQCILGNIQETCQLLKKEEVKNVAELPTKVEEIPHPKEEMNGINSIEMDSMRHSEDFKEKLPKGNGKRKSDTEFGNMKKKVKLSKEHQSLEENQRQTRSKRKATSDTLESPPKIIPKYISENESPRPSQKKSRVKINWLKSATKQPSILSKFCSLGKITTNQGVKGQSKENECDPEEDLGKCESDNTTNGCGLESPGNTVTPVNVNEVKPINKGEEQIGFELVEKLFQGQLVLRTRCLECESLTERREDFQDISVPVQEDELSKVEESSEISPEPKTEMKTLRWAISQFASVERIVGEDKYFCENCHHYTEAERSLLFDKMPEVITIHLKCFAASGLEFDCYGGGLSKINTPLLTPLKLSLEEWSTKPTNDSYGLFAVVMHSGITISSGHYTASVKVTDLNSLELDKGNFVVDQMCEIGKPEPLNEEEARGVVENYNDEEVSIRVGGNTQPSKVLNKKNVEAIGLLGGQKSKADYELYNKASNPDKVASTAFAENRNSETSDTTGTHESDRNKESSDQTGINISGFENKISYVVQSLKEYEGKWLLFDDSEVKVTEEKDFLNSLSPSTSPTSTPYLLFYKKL
Sequence of 3',5'-cyclic-AMP phosphodiesterase 4B (Homo sapiens) (Q07343 whole entry, looked up): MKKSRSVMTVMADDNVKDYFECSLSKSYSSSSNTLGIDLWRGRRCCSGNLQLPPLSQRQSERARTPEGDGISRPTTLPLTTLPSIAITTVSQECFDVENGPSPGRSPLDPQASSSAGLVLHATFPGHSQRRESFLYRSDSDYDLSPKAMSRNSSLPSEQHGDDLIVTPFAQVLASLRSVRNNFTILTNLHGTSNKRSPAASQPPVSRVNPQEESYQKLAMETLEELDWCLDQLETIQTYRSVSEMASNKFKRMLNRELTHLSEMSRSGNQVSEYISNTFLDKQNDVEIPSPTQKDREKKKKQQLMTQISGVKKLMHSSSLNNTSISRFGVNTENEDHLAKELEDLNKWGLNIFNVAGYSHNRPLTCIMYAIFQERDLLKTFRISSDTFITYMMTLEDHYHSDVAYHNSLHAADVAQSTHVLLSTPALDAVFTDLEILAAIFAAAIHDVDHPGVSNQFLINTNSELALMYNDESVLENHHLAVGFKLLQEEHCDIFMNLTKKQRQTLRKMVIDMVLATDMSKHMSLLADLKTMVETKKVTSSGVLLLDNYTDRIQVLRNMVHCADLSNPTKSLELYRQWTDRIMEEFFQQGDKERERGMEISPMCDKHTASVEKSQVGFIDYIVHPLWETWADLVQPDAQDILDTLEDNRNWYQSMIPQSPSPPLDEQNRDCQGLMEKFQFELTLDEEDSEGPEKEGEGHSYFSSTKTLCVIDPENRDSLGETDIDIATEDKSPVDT
Sequence of Lysosomal acid glucosylceramidase (Homo sapiens) (P04062 whole entry, looked up): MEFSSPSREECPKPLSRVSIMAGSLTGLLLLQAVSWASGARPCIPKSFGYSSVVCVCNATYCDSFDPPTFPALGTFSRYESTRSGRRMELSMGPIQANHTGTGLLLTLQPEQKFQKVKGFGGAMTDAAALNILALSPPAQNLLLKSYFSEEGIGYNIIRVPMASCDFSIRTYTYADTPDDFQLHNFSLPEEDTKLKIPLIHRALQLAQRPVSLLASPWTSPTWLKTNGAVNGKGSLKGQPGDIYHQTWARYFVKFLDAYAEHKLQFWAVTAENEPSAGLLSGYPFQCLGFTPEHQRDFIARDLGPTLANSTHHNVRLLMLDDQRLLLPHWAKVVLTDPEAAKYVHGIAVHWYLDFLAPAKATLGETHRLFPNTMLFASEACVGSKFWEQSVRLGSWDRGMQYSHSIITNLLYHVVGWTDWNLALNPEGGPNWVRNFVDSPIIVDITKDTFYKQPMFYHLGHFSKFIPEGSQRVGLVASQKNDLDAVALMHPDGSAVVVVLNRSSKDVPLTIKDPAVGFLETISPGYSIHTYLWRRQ
Sequence of Cytochrome P450 3A4 (Homo sapiens) (P08684 whole entry, looked up): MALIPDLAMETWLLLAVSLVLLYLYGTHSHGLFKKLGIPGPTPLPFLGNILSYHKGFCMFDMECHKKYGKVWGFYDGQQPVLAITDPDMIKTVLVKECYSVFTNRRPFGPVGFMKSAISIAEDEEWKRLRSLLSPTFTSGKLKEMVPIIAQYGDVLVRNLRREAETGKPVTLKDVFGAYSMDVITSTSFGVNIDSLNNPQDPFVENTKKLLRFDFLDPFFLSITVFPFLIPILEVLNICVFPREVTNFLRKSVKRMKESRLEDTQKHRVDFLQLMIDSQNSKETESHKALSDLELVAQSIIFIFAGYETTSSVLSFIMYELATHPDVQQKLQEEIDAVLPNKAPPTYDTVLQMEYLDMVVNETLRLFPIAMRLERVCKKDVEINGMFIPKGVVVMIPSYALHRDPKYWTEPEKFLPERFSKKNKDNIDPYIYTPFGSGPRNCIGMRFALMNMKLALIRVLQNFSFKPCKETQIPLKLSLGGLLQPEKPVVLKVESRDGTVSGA
Sequence of Cytochrome P450 1A2 (Homo sapiens) (P05177 whole entry, looked up): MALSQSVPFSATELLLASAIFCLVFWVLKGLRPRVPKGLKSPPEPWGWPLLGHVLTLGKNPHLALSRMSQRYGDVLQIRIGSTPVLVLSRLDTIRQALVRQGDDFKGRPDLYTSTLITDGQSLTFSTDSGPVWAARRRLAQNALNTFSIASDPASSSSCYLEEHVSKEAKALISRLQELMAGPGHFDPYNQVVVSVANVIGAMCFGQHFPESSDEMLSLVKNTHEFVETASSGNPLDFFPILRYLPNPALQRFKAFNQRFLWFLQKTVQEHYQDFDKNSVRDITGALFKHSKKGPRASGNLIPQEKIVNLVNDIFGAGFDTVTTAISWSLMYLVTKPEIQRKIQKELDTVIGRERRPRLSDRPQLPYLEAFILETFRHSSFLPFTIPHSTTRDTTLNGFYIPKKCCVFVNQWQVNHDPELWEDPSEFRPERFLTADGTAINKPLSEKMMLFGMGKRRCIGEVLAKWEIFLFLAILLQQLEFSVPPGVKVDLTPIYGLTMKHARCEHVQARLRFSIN
Sequence of Glucocorticoid receptor (Homo sapiens) (P04150 whole entry, looked up): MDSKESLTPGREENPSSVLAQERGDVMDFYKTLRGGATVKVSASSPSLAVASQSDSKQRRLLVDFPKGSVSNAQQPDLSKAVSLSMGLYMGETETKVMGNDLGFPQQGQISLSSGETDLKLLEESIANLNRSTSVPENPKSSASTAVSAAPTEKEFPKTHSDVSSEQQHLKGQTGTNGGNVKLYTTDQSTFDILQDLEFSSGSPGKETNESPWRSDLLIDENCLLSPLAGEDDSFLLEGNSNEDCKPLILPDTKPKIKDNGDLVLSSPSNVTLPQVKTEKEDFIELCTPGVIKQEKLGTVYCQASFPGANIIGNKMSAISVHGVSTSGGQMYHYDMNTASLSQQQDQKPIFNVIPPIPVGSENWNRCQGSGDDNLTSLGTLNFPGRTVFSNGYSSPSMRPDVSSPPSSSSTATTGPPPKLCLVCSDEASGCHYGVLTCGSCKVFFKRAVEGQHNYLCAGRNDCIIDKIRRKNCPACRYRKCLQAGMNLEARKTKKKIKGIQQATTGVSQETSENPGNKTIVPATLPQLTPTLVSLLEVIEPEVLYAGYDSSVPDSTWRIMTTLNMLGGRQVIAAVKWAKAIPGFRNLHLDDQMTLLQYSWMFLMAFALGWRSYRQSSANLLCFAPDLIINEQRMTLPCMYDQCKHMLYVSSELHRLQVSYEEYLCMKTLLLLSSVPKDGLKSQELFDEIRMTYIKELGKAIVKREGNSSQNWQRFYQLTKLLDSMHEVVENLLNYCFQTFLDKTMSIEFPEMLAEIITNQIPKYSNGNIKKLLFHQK
Sequence of Cytochrome P450 2C19 (Homo sapiens) (P33261 whole entry, looked up): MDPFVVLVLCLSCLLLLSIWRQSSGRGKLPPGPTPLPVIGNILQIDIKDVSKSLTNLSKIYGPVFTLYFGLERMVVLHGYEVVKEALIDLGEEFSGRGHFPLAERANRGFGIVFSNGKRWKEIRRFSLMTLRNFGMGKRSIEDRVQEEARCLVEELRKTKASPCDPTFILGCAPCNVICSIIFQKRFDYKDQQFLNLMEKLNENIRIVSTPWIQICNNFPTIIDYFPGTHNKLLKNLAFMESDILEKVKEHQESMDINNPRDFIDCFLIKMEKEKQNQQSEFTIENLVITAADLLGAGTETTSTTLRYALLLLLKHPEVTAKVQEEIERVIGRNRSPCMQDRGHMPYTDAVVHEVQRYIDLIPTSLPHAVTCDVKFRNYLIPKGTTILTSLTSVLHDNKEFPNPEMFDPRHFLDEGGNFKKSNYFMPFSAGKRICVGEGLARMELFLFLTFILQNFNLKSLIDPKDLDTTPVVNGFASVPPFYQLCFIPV

With `CN(C)C(=O)c1ccc(-c2cncnc2NCc2cccnc2)cc1`, the Potency in test [1] was more than 11.4 µM; in test [3], 5.01 µM (active); in test [6], more than 46 µM; in [7], more than 46 µM; in test [10] it was 5.01 µM (active); in test [12] it was 2.51 µM (active). Moreover, the activity change, negative = inhibition is 22% in test [2] and 3.94% in test [4]. Also, the activity, negative = inhibition in test [5] was 17.6%. The Potency entry in test [8], in test [9], in test [11], in test [13], in test [14] and in test [15] was “inactive” each time. Also, the Potency result in test [16] was “inactive”. In [17], the outcome was inactive.

On to `COc1ccc(-c2nc3cnc(OC)nc3n(C)c2=O)cc1`, for which the Potency in [1] is more than 11.4 µM; in [3], 2.51 µM (active); in [6], more than 9.22 µM; in test [7], more than 46 µM. The activity change, negative = inhibition in test [2] was 8.21%; in test [4] it was -0.516%. Also, the activity, negative = inhibition in test [5] was 15.6%. In addition, the Potency result in [8], in test [9], in [11], in test [13], in test [14] and in test [15] was “inactive” each time. Besides, the Potency result in test [16] was “inactive”. Besides, the outcome in test [17] was inactive.

As for `COc1ccccc1CNc1ccnc(-c2ccc(C(=O)N(C)C)cc2)n1`, the Potency in test [1] was more than 11.4 µM; in [3], 12.6 µM (active); in [6], more than 46 µM; in test [7], more than 46 µM. Besides, the activity change, negative = inhibition in test [2] was -10.9%; in test [4], 4.15%. Also, the activity, negative = inhibition in test [5] was -1.46%. The Potency entry in [8], in test [9], in [11], in test [13], in [14] and in test [15] was “inactive” each time. Further, the Potency result in [16] was “inactive”. For the same compound, in test [17], the outcome was inactive.

For the compound `COCCn1c(=O)c(-c2cc(F)cc(F)c2)nc2cncnc21`, the Potency in test [1] is more than 11.4 µM; in test [3] it was 2 µM (active); in test [6], more than 9.22 µM; in [7] it was more than 46 µM. In addition, the activity change, negative = inhibition in test [2] was -5.19%; in test [4], 1.95%. In test [5], the activity, negative = inhibition is -7.77%. The Potency result in test [8], in [9], in test [11], in test [13], in [14] and in test [15] was “inactive” throughout. The Potency entry in [16] was “inactive”. In test [17], the result was inactive.

On to `COc1ccc(CNc2ncncc2-c2ccccc2C(F)(F)F)c(OC)c1`, for which the Potency was more than 11.4 µM in [1]; 15.8 µM (active) in test [3]; more than 46 µM in test [6]; more than 46 µM in test [7]; 0.316 µM (active) in test [10]; 1.58 µM (active) in test [12]. For the same compound, the activity change, negative = inhibition in test [2] was -23.4%; in [4] it was -7.18%. For the same compound, in [5], the activity, negative = inhibition is 2.4%. The Potency result in test [8], in [9], in [11], in test [13], in test [14] and in test [15] was “inactive” throughout. In test [16], the Potency result was “inactive”. Also, the outcome in test [17] was inactive.

For `Cc1ccccc1-c1cncnc1NCc1cccnc1`, the Potency was more than 11.4 µM in [1]; 15.8 µM (active) in test [3]; more than 46 µM in test [6]; more than 46 µM in [7]; 0.631 µM (active) in test [10]; 0.398 µM (active) in test [12]. Besides, the results for the activity change, negative = inhibition in test [2] and in test [4] were -2.76% and -14.1%, respectively. Also, the activity, negative = inhibition in test [5] is 4.91%. Further, the Potency result in [8], in [9], in test [11], in test [13], in [14] and in [15] was “inactive” in each case. Further, the Potency entry in test [16] was “inactive”. The result in test [17] was inactive.
